This is an account of results in PubChem BioAssay (NCATS).

Unmarked numbers belong to inactive results. Results filed as inconclusive are left out. Active and inactive are the calls of the source. Unless noted, the call rests on the fitted dose curve; in most records, active means well fitted curve in either direction with a large enough effect (not every such curve was filed as active); inconclusive means small, poorly fitted or top-dose-only effect, or another doubt; inactive means flat fitted curve, though single readings scatter. Where only a bound is given, the exact number is not on record here.

In assay [1] the target is Lysosomal acid glucosylceramidase (Homo sapiens) (UniProt P04062). Nature of the assay: Glucocerebrosidase-p2 (AID 348; in the data active means potency below about 10 µM; further: potency means the concentration at half of the fitted maximal effect). The note with it: purified GBA, blue fluorogenic substrate, 40 min. The method, boiled down:
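Compounds titrated from 0.6 nM upwards against 0.2 nM enzyme in pH 5.9 citric acid/KH2PO4, taurocholate, tween-20; blue fluorogenic substrate 80 uM, 40 min room temperature, stopped and read Ex 365/Em 440 for AC50.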

Assay [2] is described as follows: AP1 Signaling Pathway (AID 357).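 Further: ME-180 reporter cells stimulated with EGF at its EC50 level; on the % scale 0 is the no-effect control and ±100 the full control effect.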 The note with it: ME-180 AP-1-bla reporter, EGF-induced, beta-lactamase ratio, 5 h; at 7.69 µM (top of the series) unless noted. In short, it runs like this:
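In this screen, ME-180 cells in Opti-MEM with 0.5% dialyzed FBS received EC50 EGF and compound titrations for 5 h. AP-1 reporter beta-lactamase was detected via CCF4 ratio, giving AC50 for positive and negative modulators.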

Assay [3] has as its target Cytochrome P450 1A2 (Homo sapiens) (UniProt P05177). Nature of the assay: p450-cyp1a2 (AID 410; calls by dose curve; further: potency means the concentration at half of the fitted maximal effect;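 on activity change, negative = inhibition: -100% = full effect of reference inhibitor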). The note with it: recombinant CYP1A2, luciferin-ME demethylation, luminescence; series mostly up to 57 µM. The method, boiled down: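 Human CYP1A2 (20nM) demethylated Luciferin-ME at its Km (100uM) in 100mM KPO4. After 10 min compound preincubation, NADPH regeneration ran the reaction 60 min at room temperature. Luciferin was read by luminescence, normalized to 57 uM furafylline.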

Assay [4] is described as follows: NFAT Signaling Pathway (AID 444).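 Further: carbachol stimulus at about its EC50 of 1 µM final; on the % scale 0 is the no-effect control and ±100 the full control effect.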 The note with it: Jurkat NFAT-bla M1, carbachol, beta-lactamase ratio, 5 h; at 7.69 µM (top of the series) unless noted. The method, boiled down: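 Jurkat cells carrying an NFAT-driven β-lactamase reporter and co-transfected muscarinic M1 receptor were treated with compound plus carbachol (1 uM final, an EC50 level) for 5 h at 37 °C. CCF4 loading followed for 1 h at RT; 460/530 nm ratio gave %activity.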

The nature of assay [5]: Stat Signaling Pathway (AID 446).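 Further: ME-180 cervical cancer cells given 40 pM IL-6 alongside compound; SIE-controlled beta-lactamase reporter measured as 460/530 nm FRET emission ratio; on the % scale 0 is the no-effect control and ±100 the full control effect.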 The note with it: ME-180 (cervical carcinoma) SIE beta-lactamase reporter, IL-6 stimulated, 5 h; at 7.69 µM (top of the series) unless noted. In short, it runs like this:
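IL-6/STAT signaling read in ME-180 cells via an SIE beta-lactamase reporter. Stimulus was 40 pM IL-6 (its AC50) for 5 hrs, so both activation and inhibition register.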

For assay [6], the target named is Glucocorticoid receptor (Homo sapiens) (UniProt P04150). Put plainly: GR-EFC Redistribution (AID 451; calls by dose curve; further: potency means the concentration at half of the fitted maximal effect). The note with it: CHO-K1 GR-EFC translocation, beta-gal luminescence, 2 h. The method, boiled down:
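CHO-K1 cells stably expressing nuclear-localized β-gal enzyme acceptor and GR fused C-terminally to the enzyme donor fragment; ligand-driven nuclear translocation restores β-gal by complementation. Compounds titrated up to 46 uM final, 2 h at 37 °C; luminescence read.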

Assay [7] deals with Mitogen-activated protein kinase 10 (Mus musculus) (UniProt Q61831). Nature of the assay: JNK3 AlphaScreen Assay (AID 530).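 Further: kinase came from lysate of stimulated human HepG2 cells; signal reports phosphorylation of biotinylated GST-cJun 1-79 at Ser73 with 10 µM ATP; on the % scale 0 is the no-effect control and ±100 the full control effect.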 The note with it: JNK3 lysate, c-Jun phosphorylation; series mostly up to 57.1 µM. In short, it runs like this:
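JNK3 came from HepG2 lysates pre-activated with IL-1beta and TNF-alpha and phosphorylated biotinylated GST-cJun (1-79) at 10 uM ATP, pH 7.6, room temperature. Compounds were titrated. AlphaScreen signal used anti-phospho-cJun (Ser73) antibody.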
Background: Alpha assays give light when donor and acceptor beads are brought close together.

For assay [8], the target named is 3',5'-cyclic-AMP phosphodiesterase 4B (Homo sapiens) (UniProt Q07343). Put plainly: qHTS Assay for Inhibitors of PDE-IV (AID 607; active means well fitted activation curve with a large enough effect in the main read-out, with a control signal flat, not every such curve was filed as active; further: % of control where 0% means no effect). The note with it: HEK293 ACTOne CNG channel cells, membrane potential fluorescence; series mostly up to 22.9 µM. The method, boiled down: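 Live HEK293 cells with a modified cyclic nucleotide-gated (CNG) channel report intracellular cAMP via membrane-potential dye fluorescence (ex 535/em 590 nm). Endogenous PDE-IV was targeted. Compounds were tested at up to 22.9 uM final; RO 20-1724 100 uM served as control.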

Assay [9] in a line: Primary qHTS for small molecule stabilizers of the endoplasmic reticulum resident proteome: Secreted ER Calcium Modulated Protein (SERCaMP) assay (AID 1508630; active means well fitted curve in the direction sought with a large enough effect; an effect the other way counts as inactive or inconclusive; further: on the % scale 0 is the no-effect control and ±100 the full control effect). The note with it: SH-SY5Y GLuc-SERCaMP (Gaussia luciferase released on ER calcium loss) secretion, thapsigargin, luminescence; series mostly up to 38.4 µM. In short, it runs like this:
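GLuc-SERCaMP-expressing SH-SY5Y cells, pretreated 16 h with compound, are challenged with thapsigargin to empty ER calcium stores; after 4 h, coelenterazine is added directly to the medium and luminescence is imaged.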
In general terms: qHTS replaces the single test concentration by a dilution series.

Assay [10] can be described thus: Confirmation and Secondary Assay for Modulators of Hemoglobin Beta Chain Splicing at IVS2 654 locus (AID 910; active means well fitted curve in the direction sought with a large enough effect; an effect the other way counts as inactive or inconclusive;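 further: per-well total GFP intensity by laser scanning cytometry after 2-day treatment; % of control where 0% means no effect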). The note with it: HeLa EGFP-654 splicing reporter, GFP fluorescence, 48 h; series mostly up to 38.3 µM. The method, boiled down:
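HeLa cells stably carrying EGFP interrupted by mutant beta-globin IVS2-654 intron (CMV-driven) were treated with compound for 2 days at 37C; corrected splicing was scored as total peak GFP intensity per well (488 nm excitation, 500-520 nm emission).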

The target in assay [11] is Ubiquitin carboxyl-terminal hydrolase 1 (Homo sapiens) (UniProt O94782). Put plainly: Inhibitors of USP1/UAF1: Pilot qHTS (AID 504865; active means well fitted curve in the direction sought with a large enough effect; an effect the other way counts as inactive or inconclusive;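 further: rhodamine fluorescence freed from ubiquitin-rhodamine substrate followed over time; top concentration of the series differs between compounds; on the % scale 0 is the no-effect control and ±100 the full control effect; nearly all actives have a fitted effect of over 35% in size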). The note with it: purified USP1/UAF1, Ub-rhodamine cleavage fluorescence; series mostly up to 54.9 µM. In short, it runs like this: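 USP1/UAF1 complex (1nM) preincubated with compound 15 min at room temperature, then Ub-Rho substrate (150nM final) added. Fluorescence read kinetically at 480/540 nm, 6 reads every 60 seconds. Buffer: 50mM HEPES pH 7.8, 0.5mM EDTA, 0.1 mg/ml BSA, 1mM TCEP, 0.01% Tween-20.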

Assay [12] addresses Cytochrome P450 3A4 (Homo sapiens) (UniProt P08684). Nature of the assay: qHTS Assay for Inhibitors and Substrates of Cytochrome P450 3A4 (AID 884; active means well fitted curve in the direction sought with a large enough effect; an effect the other way counts as inactive or inconclusive; further: potency means the concentration at half of the fitted maximal effect; nearly all actives have a fitted effect of over 50% in size). The note with it: recombinant CYP3A4, Luciferin-PPXE luminescence; series mostly up to 57.1 µM. The method, boiled down:
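20 nM human CYP3A4 with 25 uM Luciferin-PPXE (at KM) in 200 mM KPO4, preincubated 10 min with compound; NADPH regeneration started a 60 min RT reaction. Luciferin detected by luminescence, normalized to 57 uM ketoconazole as full inhibition.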

The target is the same in assay [13]. Nature of the assay: qHTS Assay for Activators of Cytochrome P450 3A4 (AID 885; active means well fitted curve in the direction sought with a large enough effect; an effect the other way counts as inactive or inconclusive; further: nearly all actives have a fitted effect of over 65% in size). The note with it: recombinant CYP3A4, Luciferin-PPXE luminescence, 60 min; series mostly up to 57.1 µM. The method, boiled down:
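Quantitative HTS format: compounds preincubated with 20nM human CYP3A4 and Luciferin-PPXE substrate at KM, reaction started by NADPH regeneration, stopped after 60 min, luciferase luminescence read 20 min later.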

Sequence of Cytochrome P450 3A4 (Homo sapiens) (P08684 whole entry, looked up): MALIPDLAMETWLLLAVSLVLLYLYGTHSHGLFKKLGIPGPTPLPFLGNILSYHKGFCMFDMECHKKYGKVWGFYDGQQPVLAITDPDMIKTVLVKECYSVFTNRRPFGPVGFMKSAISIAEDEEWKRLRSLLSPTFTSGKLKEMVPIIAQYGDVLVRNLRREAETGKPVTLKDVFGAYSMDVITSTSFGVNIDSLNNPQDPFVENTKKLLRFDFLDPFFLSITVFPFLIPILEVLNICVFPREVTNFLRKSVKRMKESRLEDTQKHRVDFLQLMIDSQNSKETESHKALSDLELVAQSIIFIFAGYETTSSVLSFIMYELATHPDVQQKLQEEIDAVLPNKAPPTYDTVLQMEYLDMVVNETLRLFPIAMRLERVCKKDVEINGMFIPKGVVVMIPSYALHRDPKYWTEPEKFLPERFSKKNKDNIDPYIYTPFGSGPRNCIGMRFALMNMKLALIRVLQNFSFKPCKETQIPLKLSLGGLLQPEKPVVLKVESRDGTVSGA
Sequence of Cytochrome P450 1A2 (Homo sapiens) (P05177 whole entry, looked up): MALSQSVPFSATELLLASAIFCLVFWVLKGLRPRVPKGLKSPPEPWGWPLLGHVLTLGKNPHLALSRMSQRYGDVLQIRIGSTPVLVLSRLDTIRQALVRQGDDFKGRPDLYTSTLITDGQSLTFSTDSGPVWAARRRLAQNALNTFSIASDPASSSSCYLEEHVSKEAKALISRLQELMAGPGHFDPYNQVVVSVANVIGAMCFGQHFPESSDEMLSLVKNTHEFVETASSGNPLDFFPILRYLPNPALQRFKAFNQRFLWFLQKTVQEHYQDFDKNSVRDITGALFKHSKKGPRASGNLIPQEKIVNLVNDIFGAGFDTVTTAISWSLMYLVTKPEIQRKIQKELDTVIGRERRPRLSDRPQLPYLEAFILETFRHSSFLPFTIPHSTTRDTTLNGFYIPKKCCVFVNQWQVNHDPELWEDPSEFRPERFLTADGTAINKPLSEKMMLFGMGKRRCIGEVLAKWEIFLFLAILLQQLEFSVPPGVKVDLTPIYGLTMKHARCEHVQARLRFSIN
Sequence of Lysosomal acid glucosylceramidase (Homo sapiens) (P04062 whole entry, looked up): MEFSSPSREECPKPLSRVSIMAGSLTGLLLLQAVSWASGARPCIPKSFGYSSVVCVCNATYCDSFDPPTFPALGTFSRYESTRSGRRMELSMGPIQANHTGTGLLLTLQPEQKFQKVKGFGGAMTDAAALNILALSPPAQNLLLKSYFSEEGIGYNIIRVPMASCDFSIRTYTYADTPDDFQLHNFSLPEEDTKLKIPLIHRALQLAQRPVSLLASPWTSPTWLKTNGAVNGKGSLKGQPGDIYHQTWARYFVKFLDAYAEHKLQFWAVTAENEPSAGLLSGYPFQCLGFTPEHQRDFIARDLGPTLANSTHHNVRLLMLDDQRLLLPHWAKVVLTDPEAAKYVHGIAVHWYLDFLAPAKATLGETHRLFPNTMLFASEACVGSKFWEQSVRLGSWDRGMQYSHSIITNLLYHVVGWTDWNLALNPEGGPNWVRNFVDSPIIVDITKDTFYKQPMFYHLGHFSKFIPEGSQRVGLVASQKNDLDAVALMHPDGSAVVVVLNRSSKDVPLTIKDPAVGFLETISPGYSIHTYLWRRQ
Sequence of Glucocorticoid receptor (Homo sapiens) (P04150 whole entry, looked up, the tested form may be a part): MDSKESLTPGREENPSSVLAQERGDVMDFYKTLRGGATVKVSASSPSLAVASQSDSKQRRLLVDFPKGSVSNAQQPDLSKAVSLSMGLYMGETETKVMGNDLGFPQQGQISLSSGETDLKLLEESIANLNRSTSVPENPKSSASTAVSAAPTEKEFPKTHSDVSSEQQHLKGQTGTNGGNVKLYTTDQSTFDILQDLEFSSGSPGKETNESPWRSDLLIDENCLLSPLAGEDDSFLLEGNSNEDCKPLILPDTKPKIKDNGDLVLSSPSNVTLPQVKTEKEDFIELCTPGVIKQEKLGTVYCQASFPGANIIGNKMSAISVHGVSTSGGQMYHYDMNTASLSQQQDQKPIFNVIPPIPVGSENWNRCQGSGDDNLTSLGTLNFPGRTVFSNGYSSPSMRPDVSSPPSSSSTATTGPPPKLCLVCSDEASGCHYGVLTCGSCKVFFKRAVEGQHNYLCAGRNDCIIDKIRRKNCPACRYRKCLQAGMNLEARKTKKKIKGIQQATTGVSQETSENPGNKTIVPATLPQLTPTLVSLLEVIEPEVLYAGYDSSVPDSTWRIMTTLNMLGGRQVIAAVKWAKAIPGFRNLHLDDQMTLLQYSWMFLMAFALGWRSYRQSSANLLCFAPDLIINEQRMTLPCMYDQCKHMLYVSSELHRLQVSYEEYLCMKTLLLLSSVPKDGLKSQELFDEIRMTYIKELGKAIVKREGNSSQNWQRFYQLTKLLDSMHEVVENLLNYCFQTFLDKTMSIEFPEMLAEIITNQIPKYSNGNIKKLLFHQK
Sequence of 3',5'-cyclic-AMP phosphodiesterase 4B (Homo sapiens) (Q07343 whole entry, looked up): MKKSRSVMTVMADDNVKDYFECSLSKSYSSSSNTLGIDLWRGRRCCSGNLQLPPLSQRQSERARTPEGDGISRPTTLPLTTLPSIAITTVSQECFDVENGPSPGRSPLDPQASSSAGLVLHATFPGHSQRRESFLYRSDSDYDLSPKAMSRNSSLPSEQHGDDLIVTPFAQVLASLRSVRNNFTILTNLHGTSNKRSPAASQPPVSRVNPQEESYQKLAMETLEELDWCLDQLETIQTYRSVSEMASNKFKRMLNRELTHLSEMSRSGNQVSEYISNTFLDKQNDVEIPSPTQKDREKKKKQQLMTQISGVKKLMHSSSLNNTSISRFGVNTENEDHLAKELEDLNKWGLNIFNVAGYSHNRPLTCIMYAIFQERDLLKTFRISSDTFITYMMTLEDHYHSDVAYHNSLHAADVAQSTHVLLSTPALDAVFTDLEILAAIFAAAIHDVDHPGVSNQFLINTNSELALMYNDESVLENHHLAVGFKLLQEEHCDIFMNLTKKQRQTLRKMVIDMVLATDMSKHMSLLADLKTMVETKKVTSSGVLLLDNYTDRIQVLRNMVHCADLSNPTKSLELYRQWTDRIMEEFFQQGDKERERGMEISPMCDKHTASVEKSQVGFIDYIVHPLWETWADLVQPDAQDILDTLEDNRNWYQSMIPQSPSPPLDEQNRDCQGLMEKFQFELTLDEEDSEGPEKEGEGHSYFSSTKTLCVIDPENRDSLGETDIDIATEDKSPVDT
Sequence of Ubiquitin carboxyl-terminal hydrolase 1 (Homo sapiens) (O94782 whole entry, looked up): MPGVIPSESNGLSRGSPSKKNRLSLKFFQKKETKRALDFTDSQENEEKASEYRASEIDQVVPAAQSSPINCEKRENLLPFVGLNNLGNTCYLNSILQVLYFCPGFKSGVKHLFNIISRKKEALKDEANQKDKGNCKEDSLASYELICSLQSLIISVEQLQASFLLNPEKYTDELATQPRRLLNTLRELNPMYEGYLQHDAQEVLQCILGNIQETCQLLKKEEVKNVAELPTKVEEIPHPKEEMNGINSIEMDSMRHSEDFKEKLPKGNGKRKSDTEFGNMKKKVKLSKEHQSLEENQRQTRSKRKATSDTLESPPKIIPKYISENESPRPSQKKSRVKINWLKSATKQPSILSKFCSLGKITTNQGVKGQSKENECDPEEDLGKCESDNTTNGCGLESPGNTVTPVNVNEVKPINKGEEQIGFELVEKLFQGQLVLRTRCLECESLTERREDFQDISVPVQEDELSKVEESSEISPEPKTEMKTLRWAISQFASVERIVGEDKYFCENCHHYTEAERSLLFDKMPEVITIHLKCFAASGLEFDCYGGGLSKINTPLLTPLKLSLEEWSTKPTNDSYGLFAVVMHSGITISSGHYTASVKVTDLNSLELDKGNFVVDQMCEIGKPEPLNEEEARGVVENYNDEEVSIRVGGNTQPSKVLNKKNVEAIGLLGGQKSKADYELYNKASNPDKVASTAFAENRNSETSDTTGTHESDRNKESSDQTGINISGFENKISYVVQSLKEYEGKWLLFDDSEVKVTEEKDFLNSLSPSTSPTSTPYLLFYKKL

Regarding `COCC(=O)N1CCC2(CCCN(Cc3nccs3)C2)CC1`, the Potency in assay [1] is greater than 11.4 µM; in assay [6], greater than 46 µM. For the same molecule, the activity change, negative = inhibition was -21.8% in [2] and -25.4% in assay [4]. The Potency result in assay [3], in [7] and in assay [8] was “inactive” throughout. The activity, negative = inhibition in [5] is -1.77%. The outcome in assay [9] was inactive.

Regarding `COCC(=O)N1CCC2(CCCN(C(=O)Nc3ccccc3)C2)CC1`, the Potency in assay [1] is greater than 11.4 µM; in [6], greater than 46 µM. In addition, the activity change, negative = inhibition in assay [2] was -1.58%; in assay [4], 13.8%. For the same molecule, the Potency result in assay [3], in assay [7] and in assay [8] was “inactive” each time. Also, in assay [5], the activity, negative = inhibition was 3.14%. Further, the outcome in assay [9] was inactive.

In the case of `CC(=O)N1CCC2(CC1)CCN(c1cccc(-c3ccccc3)c1)CC2`, the figures for the Potency in assay [1], in assay [3] and in assay [6] were greater than 11.4 µM, 3.98 µM (active) and greater than 46 µM, respectively. For the same molecule, the activity change, negative = inhibition in assay [2] is -13.2%; in [4], 16.7%. Also, in assay [5], the activity, negative = inhibition is 18.6%. For the same molecule, the Potency result in assay [7] and in assay [8] was “inactive” throughout. For the same molecule, in assay [9], the outcome was inactive.

`O=S(=O)(c1ccccc1)N1CCC2(CC1)CN(Cc1nccs1)C2`: the values for the Potency in assay [1] and in assay [6] were greater than 11.4 µM and greater than 46 µM, respectively. For the same molecule, the activity change, negative = inhibition in assay [2] was 11.1%; in assay [4] it was -29.2%. For the same molecule, the Potency result in assay [3] and in assay [7] was “inactive” in each case. Further, the activity, negative = inhibition in assay [5] was 9.77%. Also, in [9], the outcome was inactive.

Turning to `CS(=O)(=O)N1CCC2(CCCN(c3ncccn3)C2)CC1`, the Potency in assay [1] is greater than 11.4 µM; in assay [3], 15.8 µM (active); in assay [6] it was greater than 46 µM. In addition, the activity change, negative = inhibition in assay [2] was 1.67%; in assay [4], 2.98%. Besides, the activity, negative = inhibition in [5] was -8.29%. In addition, the Potency entry in [7] and in assay [8] was “inactive” in each case. For the same molecule, the outcome in assay [9] was inactive.

On to `COc1ccc(C(=O)N2CCC3(CCN(Cc4ccncc4)CC3)CC2)cc1`, for which the Potency in [1] was greater than 11.4 µM; in assay [6] it was greater than 46 µM. Further, the activity change, negative = inhibition is -7.79% in assay [2] and -24.2% in assay [4]. The Potency entry in [3], in assay [7] and in [8] was “inactive” throughout. Further, the activity, negative = inhibition in assay [5] is 11.1%. For the same molecule, in assay [9], the result was inactive.

Regarding `CN(C)C(=O)c1ccc(-c2nc(N(C)Cc3ccco3)c3ccccc3n2)cc1`, the Potency in assay [1] was greater than 11.4 µM; in assay [3], 7.94 µM (active); in assay [6] it was greater than 46 µM. The activity change, negative = inhibition in assay [2] is -14.5%; in [4], 18.1%. Also, the activity, negative = inhibition in assay [5] was 3.3%. Also, the Potency entry in [7], in assay [10] and in assay [11] was “inactive” in each case. Moreover, the result in [9] was inactive.

Take `CC(=O)N1CCC2(CCCN(c3ncccn3)C2)CC1`: the Potency in [1] is greater than 11.4 µM; in assay [6], greater than 46 µM. In addition, the activity change, negative = inhibition in assay [2] is -18.1%; in [4], 4.89%. Further, the Potency entry in [3], in [7] and in [8] was “inactive” in each case. Further, in assay [5], the activity, negative = inhibition was -2.74%. The result in assay [9] was inactive.

`O=S(=O)(c1ccccc1)N1CCC2(CCCN(c3cccc(-c4ccccc4)c3)C2)CC1`: the Potency is greater than 11.4 µM in assay [1], greater than 46 µM in assay [6] and 3.98 µM (active) in [12]. For the same molecule, the activity change, negative = inhibition in assay [2] is 7.43%; in assay [4], -13.9%. Moreover, the Potency result in assay [3], in [7], in [8] and in assay [13] was “inactive” throughout. The activity, negative = inhibition in assay [5] was -0.269%. Besides, the result in assay [9] was inactive.

For the molecule `CC(C)NC(=O)N1CCCC2(CCN(C(=O)c3csnn3)CC2)C1`, the values for the Potency in [1] and in assay [6] were greater than 11.4 µM and greater than 46 µM, respectively. In addition, the activity change, negative = inhibition was 3.46% in [2] and -7.86% in assay [4]. For the same molecule, the Potency result in assay [3], in [7], in [8] and in [13] was “inactive” throughout. For the same molecule, the activity, negative = inhibition in assay [5] is 2.78%. Moreover, the result in assay [9] was inactive.
